# Reference: publication PMC7862700, “An all-to-all approach to the identification of sequence-specific readers for epigenetic DNA modifications on cytosine”
# Legend:
# Assay in all cases: DAPPL (digital affinity profiling via proximity ligation, sequencing); 10 mM Tris-HCl pH 7.5, 50 mM NaCl, 1 mM DTT, 4% glycerol, room temperature, 30 min; GST-TFs on glutathione beads, 16-mer random dsDNA library, 0.1% formaldehyde crosslink after washing; high values mean tight binding
# Conditions in all cases: protein: recombinant; tags: N-terminal GST; dsDNA, one strand shown
# [1] = biological target: T1, FLI1 (Homo sapiens, UniProt Q01543 1-452)
# T1 sequence: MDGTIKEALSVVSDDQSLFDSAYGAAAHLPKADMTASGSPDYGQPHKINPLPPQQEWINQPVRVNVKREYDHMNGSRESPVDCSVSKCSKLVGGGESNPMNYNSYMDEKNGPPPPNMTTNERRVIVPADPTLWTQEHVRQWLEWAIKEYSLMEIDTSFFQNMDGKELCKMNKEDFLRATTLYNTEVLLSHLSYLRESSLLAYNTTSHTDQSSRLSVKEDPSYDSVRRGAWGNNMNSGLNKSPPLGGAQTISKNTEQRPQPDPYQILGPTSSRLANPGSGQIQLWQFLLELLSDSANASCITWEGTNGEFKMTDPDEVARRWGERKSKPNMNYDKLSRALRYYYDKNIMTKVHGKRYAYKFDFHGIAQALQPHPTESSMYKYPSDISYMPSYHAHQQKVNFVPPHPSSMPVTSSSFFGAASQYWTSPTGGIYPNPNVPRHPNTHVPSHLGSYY
# Outline: (§1)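 Pools were built from human transcription factors expressed in yeast as GST fusions, captured on glutathione beads and DNA-barcoded, along with a tag-only sample. Incubation with 200 nmole of a 16-mer random double-stranded DNA library lasted 30 min at room temperature in Tris/NaCl/DTT/glycerol buffer, and was followed by washing, 0.1% formaldehyde crosslinking, proximity ligation, PCR amplification and Illumina NextSeq500 sequencing. Binding signal is the quotient of each hexamer's read frequency for a factor and its frequency for the tag-only sample.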
# [2] = biological target: T2, ELK1 (Homo sapiens, UniProt P19419 1-428)
# T2 sequence: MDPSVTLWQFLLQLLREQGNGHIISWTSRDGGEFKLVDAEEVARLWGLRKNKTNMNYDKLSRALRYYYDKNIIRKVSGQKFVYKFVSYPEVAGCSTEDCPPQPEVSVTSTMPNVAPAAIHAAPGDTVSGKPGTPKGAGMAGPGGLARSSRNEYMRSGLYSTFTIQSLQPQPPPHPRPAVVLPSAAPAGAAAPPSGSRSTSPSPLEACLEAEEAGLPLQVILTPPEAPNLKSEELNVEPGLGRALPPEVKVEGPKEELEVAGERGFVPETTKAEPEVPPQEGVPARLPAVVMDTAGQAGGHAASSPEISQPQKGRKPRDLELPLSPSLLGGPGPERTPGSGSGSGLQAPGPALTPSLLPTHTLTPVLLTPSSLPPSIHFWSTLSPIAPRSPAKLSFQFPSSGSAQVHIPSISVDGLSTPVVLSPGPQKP
# Outline: as §1
# [3] = biological target: T3, GABPA (Homo sapiens, UniProt Q06546 1-454)
# T3 sequence: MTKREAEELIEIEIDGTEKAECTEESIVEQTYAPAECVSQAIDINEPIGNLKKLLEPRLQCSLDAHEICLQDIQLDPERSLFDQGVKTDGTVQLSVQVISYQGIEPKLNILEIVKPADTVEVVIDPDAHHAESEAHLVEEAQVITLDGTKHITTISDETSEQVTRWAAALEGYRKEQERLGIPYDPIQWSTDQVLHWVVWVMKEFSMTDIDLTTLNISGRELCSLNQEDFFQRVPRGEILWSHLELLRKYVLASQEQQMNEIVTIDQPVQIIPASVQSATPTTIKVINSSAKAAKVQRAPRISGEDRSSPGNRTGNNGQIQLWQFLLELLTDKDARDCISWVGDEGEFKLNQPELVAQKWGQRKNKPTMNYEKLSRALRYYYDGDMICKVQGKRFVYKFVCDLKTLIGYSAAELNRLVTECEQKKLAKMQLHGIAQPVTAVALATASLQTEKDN
# Outline: as §1
# [4] = biological target: T4, ERG (Homo sapiens, UniProt P11308 1-479)
# T4 sequence: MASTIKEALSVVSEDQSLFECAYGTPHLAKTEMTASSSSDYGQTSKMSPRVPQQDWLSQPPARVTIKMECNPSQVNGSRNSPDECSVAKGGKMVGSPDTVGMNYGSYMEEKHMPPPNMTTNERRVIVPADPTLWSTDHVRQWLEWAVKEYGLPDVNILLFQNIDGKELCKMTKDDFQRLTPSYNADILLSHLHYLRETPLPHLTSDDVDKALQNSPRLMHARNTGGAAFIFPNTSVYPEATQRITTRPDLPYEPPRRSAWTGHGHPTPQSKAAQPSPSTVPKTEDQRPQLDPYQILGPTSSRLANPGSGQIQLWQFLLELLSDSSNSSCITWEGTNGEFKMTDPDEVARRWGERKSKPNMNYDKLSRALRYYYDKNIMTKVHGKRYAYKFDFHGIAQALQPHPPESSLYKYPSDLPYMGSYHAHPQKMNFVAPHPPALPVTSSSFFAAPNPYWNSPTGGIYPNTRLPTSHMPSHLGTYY
# Outline: as §1
# [5] = biological target: ELF1 (Homo sapiens, UniProt P32519 1-619)
# Outline: as §1
# [6] = biological target: T5, EHF (Homo sapiens, UniProt Q9NZC4 1-300)
# T5 sequence: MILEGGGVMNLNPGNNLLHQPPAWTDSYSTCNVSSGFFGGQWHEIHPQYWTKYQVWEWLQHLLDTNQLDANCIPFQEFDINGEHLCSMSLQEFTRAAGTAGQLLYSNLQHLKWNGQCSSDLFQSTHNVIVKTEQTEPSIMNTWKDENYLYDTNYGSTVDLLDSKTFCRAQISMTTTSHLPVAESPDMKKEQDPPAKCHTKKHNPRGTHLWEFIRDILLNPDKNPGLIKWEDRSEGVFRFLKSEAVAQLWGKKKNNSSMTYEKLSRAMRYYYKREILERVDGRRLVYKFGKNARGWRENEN
# Outline: as §1
# [7] = biological target: SPI1 (Homo sapiens, UniProt P17947 1-270)
# Outline: as §1
# [8] = biological target: SPIB (Homo sapiens, UniProt Q01892 1-262)
# Outline: as §1
# [9] = biological target: T6, ELK3 (Homo sapiens, UniProt P41970 1-407)
# T6 sequence: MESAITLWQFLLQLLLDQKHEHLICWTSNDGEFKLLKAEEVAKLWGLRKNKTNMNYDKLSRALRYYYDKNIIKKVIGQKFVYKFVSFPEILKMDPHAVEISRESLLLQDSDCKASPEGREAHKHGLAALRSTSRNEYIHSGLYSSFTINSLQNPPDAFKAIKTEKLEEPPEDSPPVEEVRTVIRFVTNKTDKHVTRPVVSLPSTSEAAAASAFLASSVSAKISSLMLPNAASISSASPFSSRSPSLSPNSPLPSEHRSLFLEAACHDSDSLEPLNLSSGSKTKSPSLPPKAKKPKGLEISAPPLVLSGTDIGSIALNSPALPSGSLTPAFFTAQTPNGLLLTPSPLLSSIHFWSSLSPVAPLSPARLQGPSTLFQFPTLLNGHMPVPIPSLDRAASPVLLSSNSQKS
# Outline: as §1
# ELF1, sequence (P32519 whole entry): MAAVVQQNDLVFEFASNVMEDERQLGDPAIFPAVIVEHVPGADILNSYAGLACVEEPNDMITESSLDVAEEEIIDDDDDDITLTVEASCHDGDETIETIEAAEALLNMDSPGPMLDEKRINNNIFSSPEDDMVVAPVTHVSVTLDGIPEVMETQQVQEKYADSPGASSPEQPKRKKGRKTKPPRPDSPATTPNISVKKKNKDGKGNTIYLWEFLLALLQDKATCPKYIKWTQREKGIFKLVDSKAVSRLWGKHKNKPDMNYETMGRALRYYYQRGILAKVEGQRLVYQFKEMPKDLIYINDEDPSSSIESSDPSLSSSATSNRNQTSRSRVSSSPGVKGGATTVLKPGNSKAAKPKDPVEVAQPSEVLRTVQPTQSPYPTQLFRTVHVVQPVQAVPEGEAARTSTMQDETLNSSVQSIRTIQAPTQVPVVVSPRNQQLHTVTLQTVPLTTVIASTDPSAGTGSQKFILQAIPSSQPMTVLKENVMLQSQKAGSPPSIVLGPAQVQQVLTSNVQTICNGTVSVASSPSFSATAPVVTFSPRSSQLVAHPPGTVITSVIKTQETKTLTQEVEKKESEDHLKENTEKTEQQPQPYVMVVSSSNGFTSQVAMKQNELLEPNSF
# SPIB, sequence (Q01892 whole entry): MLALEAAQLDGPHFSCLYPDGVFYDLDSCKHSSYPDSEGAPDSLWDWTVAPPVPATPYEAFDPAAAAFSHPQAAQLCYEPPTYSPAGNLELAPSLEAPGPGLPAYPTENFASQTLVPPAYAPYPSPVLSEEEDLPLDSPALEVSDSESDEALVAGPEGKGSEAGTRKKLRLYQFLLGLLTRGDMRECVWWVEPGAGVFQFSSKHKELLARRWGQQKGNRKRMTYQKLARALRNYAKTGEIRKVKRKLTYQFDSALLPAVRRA
Sequence,binding signal [1],binding signal [2],binding signal [3],binding signal [4],binding signal [5],binding signal [6],binding signal [7],binding signal [8],binding signal [9]
CGTATT,"1.24 fold enrichment (6-mer frequency, TF over GST control)","1.18 fold enrichment (6-mer frequency, TF over GST control)","1.12 fold enrichment (6-mer frequency, TF over GST control)","1.15 fold enrichment (6-mer frequency, TF over GST control)","1.11 fold enrichment (6-mer frequency, TF over GST control)","1.12 fold enrichment (6-mer frequency, TF over GST control)","1.17 fold enrichment (6-mer frequency, TF over GST control)","1.24 fold enrichment (6-mer frequency, TF over GST control)","1.38 fold enrichment (6-mer frequency, TF over GST control)"
ATGATG,"1.39 fold enrichment (6-mer frequency, TF over GST control)","1.35 fold enrichment (6-mer frequency, TF over GST control)","1.33 fold enrichment (6-mer frequency, TF over GST control)","1.18 fold enrichment (6-mer frequency, TF over GST control)","1.36 fold enrichment (6-mer frequency, TF over GST control)","1.4 fold enrichment (6-mer frequency, TF over GST control)","1.24 fold enrichment (6-mer frequency, TF over GST control)","1.35 fold enrichment (6-mer frequency, TF over GST control)","1.53 fold enrichment (6-mer frequency, TF over GST control)"
AAATAC,"1.3 fold enrichment (6-mer frequency, TF over GST control)","1.27 fold enrichment (6-mer frequency, TF over GST control)","1.43 fold enrichment (6-mer frequency, TF over GST control)","1.43 fold enrichment (6-mer frequency, TF over GST control)","1.36 fold enrichment (6-mer frequency, TF over GST control)","1.39 fold enrichment (6-mer frequency, TF over GST control)","1.41 fold enrichment (6-mer frequency, TF over GST control)","1.36 fold enrichment (6-mer frequency, TF over GST control)","1.37 fold enrichment (6-mer frequency, TF over GST control)"
CTCTCT,"1.77 fold enrichment (6-mer frequency, TF over GST control)","1.78 fold enrichment (6-mer frequency, TF over GST control)","1.56 fold enrichment (6-mer frequency, TF over GST control)","1.62 fold enrichment (6-mer frequency, TF over GST control)","1.76 fold enrichment (6-mer frequency, TF over GST control)","1.66 fold enrichment (6-mer frequency, TF over GST control)","1.53 fold enrichment (6-mer frequency, TF over GST control)","1.56 fold enrichment (6-mer frequency, TF over GST control)","1.49 fold enrichment (6-mer frequency, TF over GST control)"
CTAATG,"1.34 fold enrichment (6-mer frequency, TF over GST control)","1.22 fold enrichment (6-mer frequency, TF over GST control)","1.26 fold enrichment (6-mer frequency, TF over GST control)","1.18 fold enrichment (6-mer frequency, TF over GST control)","1.23 fold enrichment (6-mer frequency, TF over GST control)","1.28 fold enrichment (6-mer frequency, TF over GST control)","1.26 fold enrichment (6-mer frequency, TF over GST control)","1.26 fold enrichment (6-mer frequency, TF over GST control)","1.46 fold enrichment (6-mer frequency, TF over GST control)"
CTCTTT,"1.37 fold enrichment (6-mer frequency, TF over GST control)","1.33 fold enrichment (6-mer frequency, TF over GST control)","1.39 fold enrichment (6-mer frequency, TF over GST control)","1.43 fold enrichment (6-mer frequency, TF over GST control)","1.53 fold enrichment (6-mer frequency, TF over GST control)","1.55 fold enrichment (6-mer frequency, TF over GST control)","2.23 fold enrichment (6-mer frequency, TF over GST control)","1.42 fold enrichment (6-mer frequency, TF over GST control)","1.66 fold enrichment (6-mer frequency, TF over GST control)"
ATCTCT,"1.29 fold enrichment (6-mer frequency, TF over GST control)","1.24 fold enrichment (6-mer frequency, TF over GST control)","1.33 fold enrichment (6-mer frequency, TF over GST control)","1.17 fold enrichment (6-mer frequency, TF over GST control)","1.29 fold enrichment (6-mer frequency, TF over GST control)","1.49 fold enrichment (6-mer frequency, TF over GST control)","1.27 fold enrichment (6-mer frequency, TF over GST control)","1.36 fold enrichment (6-mer frequency, TF over GST control)","1.3 fold enrichment (6-mer frequency, TF over GST control)"
CTTCAA,"1.44 fold enrichment (6-mer frequency, TF over GST control)","1.35 fold enrichment (6-mer frequency, TF over GST control)","1.35 fold enrichment (6-mer frequency, TF over GST control)","1.28 fold enrichment (6-mer frequency, TF over GST control)","1.4 fold enrichment (6-mer frequency, TF over GST control)","1.26 fold enrichment (6-mer frequency, TF over GST control)","1.27 fold enrichment (6-mer frequency, TF over GST control)","1.4 fold enrichment (6-mer frequency, TF over GST control)","1.13 fold enrichment (6-mer frequency, TF over GST control)"
